These results are taken from the supplement of paper PMC11219838.

For this experiment, the system named is Caenorhabditis elegans L1 (N2). As to the kind of experiment: survival and reproduction score of C. elegans L1 (0: 0-10 living worms, 1: 11-20, 2: 21-50, 3: >50, 4: overgrown) (score 0-4); higher = more worms, less nematicidal, active = 1 or less; extreme values may be limits of the assay. The following applies: 60 µM; 6 days; temperature: 20 °C. A digest of the protocol: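 Worm survival and reproduction were recorded as an ordinal score of living worms per well, read under a dissection microscope. Each 96-well well held about 20 synchronized C. elegans N2 L1s with E. coli HB101 in liquid NGM and compound at 60 µM final (0.6% v/v DMSO), sealed and shaken at 200 rpm, 20 °C, for 6 days. Scores ranged from 0 (0–10 worms) to 4 (overgrown, starved) and were the mean of two biological replicates.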
As to `Clc1ccc(-c2noc(COc3ccccc3Cl)n2)cc1`, the “survival and reproduction score” value was 4 (inactive).

As for `CCNC(=O)c1ccccc1-c1nc(-c2ccc(F)cc2)no1`, the “survival and reproduction score” value is 2 (inactive).

For the compound `CC(C)(C)c1ccc(OCc2nc(-c3ccccc3)no2)cc1`, the “survival and reproduction score” value is 4 (inactive).

Take `c1ccc(OCc2nc(-c3cccs3)no2)cc1`: the “survival and reproduction score” value is 0 (active).

For `COc1ccc(OCc2nc(-c3ccccc3)no2)cc1`, the “survival and reproduction score” value is 4 (inactive).

As for `Cc1ccc(C)c(OCc2nc(-c3ccccc3Cl)no2)c1`, the “survival and reproduction score” value was 4 (inactive).

In the case of `Cc1cccc(OCc2nc(-c3ccc(Br)cc3)no2)c1`, the “survival and reproduction score” value is 4 (inactive).

Consider `COc1ccc(-c2nnc(SCc3ccccc3)o2)cc1`, for which the “survival and reproduction score” value was 4 (inactive).

As to `Cc1ccccc1CSc1nnc(-c2ccccc2Cl)o1`, the “survival and reproduction score” value is 4 (inactive).

Regarding `COc1ccc(Cl)cc1-c1noc(COc2ccccc2C)n1`, the “survival and reproduction score” value was 4 (inactive).

On to `COc1cccc(NC(=O)CSc2nnc(-c3ccc(Br)cc3)o2)c1`, for which the “survival and reproduction score” value was 4 (inactive).

On to `COc1ccc(-c2noc(-c3cccc(F)c3)n2)cc1`, for which the “survival and reproduction score” value was 4 (inactive).

Consider `CCOc1ccc(NC(=O)CSc2nnc(-c3ccccc3Cl)o2)cc1`, for which the “survival and reproduction score” value was 4 (inactive).

Consider `Brc1ccc(-c2noc(-c3ccco3)n2)o1`, for which the “survival and reproduction score” value is 4 (inactive).

On to `Cc1ccc(-c2noc(-c3ccccc3C)n2)cc1`, for which the “survival and reproduction score” value was 0 (active).

Take `COc1ccccc1-c1nc(-c2ccccc2Cl)no1`: the “survival and reproduction score” value was 4 (inactive).

For the compound `Clc1ccc(OCc2nc(-c3ccncc3)no2)cc1`, the “survival and reproduction score” value was 4 (inactive).

With `COc1ccc(-c2nnc(SCC(=O)N3CC(C)CC(C)C3)o2)cc1` (stereo not given), the “survival and reproduction score” value was 4 (inactive).

As to `O=C(CSc1nnc(-c2ccc(Cl)cc2)o1)Nc1ccccc1C(F)(F)F`, the “survival and reproduction score” value is 4 (inactive).

On to `CCOc1ccccc1NC(=O)CSc1nnc(-c2ccccc2)o1`, for which the “survival and reproduction score” value is 4 (inactive).
